Assay results from PubChem BioAssay.
Active and inactive are the calls of the source. Unless noted, no rule for the calls is given here.

Key:
[1] = tested on: Wnt5a (protein binding on small-molecule microarray); assay: small molecules binding Wnt5a protein – biophysical, small-molecule microarray, 635/667 nm fluorescence, primary screen (AID 1142); details: 635 nm fluorescence, higher = more signal;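 also: fluorescence read at 667 nm with signal to noise per printed feature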
[2] = ATP-based viability of Huh7 replicon cells – cell-based, CellTiter-Glo luminescence, basal, 48 h, cytotoxicity control for HCV replication inhibitor project, primary screen (AID 1143); details: higher = more signal, called active from +8 up or from −8 down;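 also: Huh7 hepatoma cells carrying a hepatitis C replication reporter with no stimulus; test concentration not given here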
[3] = Pseudomonas biofilm growth suppression – PAO1 strain, BacTiter-Glo luminescence, LB-PBS, primary screen (AID 1144); details: P. aeruginosa PAO1 biofilm, 12 h, higher = more signal
[4] = basal CRE-LacZ reporter activity in PC12 – cell-based, unstimulated, primary screen (AID 1145); details: no forskolin, luminescence, 4.5 h, higher = more signal, called active from +8 up or from −8 down
[5] = forskolin-driven CRE-LacZ activity in PC12 – cell-based, CRE-LacZ reporter, forskolin-stimulated, primary screen (AID 1146); details: luminescence, 4.5 h, higher = more signal, called active from +8 up or from −8 down;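 also: PC12 cells with 6xCRE LacZ reporter stimulated by forskolin 10 µM; beta-galactosidase reporter signal reflecting CREB driven transcription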
[6] = molecular target: Streptavidin (Streptomyces avidinii) (UniProt P22629); assay: compounds binding control protein streptavidin – biophysical, small-molecule microarray, 635/667 nm fluorescence, artefact control for SMM compound annotation, primary screen (AID 1147); details: higher = more signal;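 also: signal reflects streptavidin binding to arrayed compounds as a control protein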
[7] = probe aInhba binding on compound microarray – biochemical, small-molecule microarray, 635/667 nm fluorescence, primary screen (AID 1148); details: higher = more signal;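 also: score merges 667nm spot fluorescence with signal-to-noise for antibody binding to printed compounds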
[8] = molecular target: Torsin-1A (Homo sapiens) (UniProt O14656); assay: TOR1A wild-type binding on microarray – cell lysate, small-molecule microarray, lysate, 635/667 nm, primary screen (AID 1149); details: COS7 hTOR1A-WT lysate, 635 nm fluorescence, higher = more signal
[9] = molecular target: Torsin-1A (Homo sapiens) (UniProt O14656); assay: torsin A mutant lysate binding on microarrays – cell lysate, small-molecule microarray, COS7 lysate, 635/667 nm fluorescence, primary screen (AID 1150); details: COS7 hTOR1A mutant lysate, 635 nm fluorescence, higher = more signal;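 also: score pools 667 nm emission and signal to noise measuring lysate protein binding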
[10] = tested on: Sonic hedgehog protein (Shh); assay: Sonic hedgehog microarray binding compounds – biochemical, small-molecule microarray, 635/667 nm fluorescence, primary screen (AID 1151); details: 635 nm fluorescence, higher = more signal;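 also: Shh protein binding to compounds spotted on small-molecule microarray slides; score combines spot fluorescence intensity with signal-to-noise across triplicate slides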
[11] = optical density shifts of acrAB sulA E. coli – strain DRC41, OD650, 48 h, E. coli filamentation inducer project, primary screen (AID 1152); details: higher = more signal, called active from +8 up or from −8 down;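 also: E. coli MC1000 strain DRC41 lacking acrAB efflux pump and sulA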
[12] = probe aLefty1 binding on compound microarray – biochemical, small-molecule microarray, 635/667 nm fluorescence, primary screen (AID 1153); details: higher = more signal;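 also: score merges spot fluorescence with signal-to-noise ratio from the scanned slide images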
[13] = plasmodial surface anion channel blockers, osmotic lysis – cell-based, P. falciparum Indochina, OD700, 1 h, primary screen (AID 1154); details: P. falciparum Indochina infected RBC osmotic lysis, higher = more signal, called active from +8 up or from −8 down
[14] = plasmodial surface anion channel blockers, osmotic lysis – cell-based, P. falciparum Indochina, OD700, 2 h, primary screen (AID 1155);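 also: lysis reports solute entry through the parasite surface anion channel PSAC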; details: P. falciparum Indochina infected erythrocytes, higher = more signal, called active from +8 up or from −8 down
[15] = changes in parasitized red cell lysis, either direction – P. falciparum Indochina, OD700, 3 h, PSAC antagonist project, primary screen (AID 1156); details: P. falciparum-infected erythrocytes, osmotic lysis, higher = more signal, called active from +8 up or from −8 down
[16] = plasmodial surface anion channel blockers, osmotic lysis – cell-based, P. falciparum Indochina, OD700, 18 h, primary screen (AID 1157); details: P. falciparum Indochina infected erythrocytes, osmotic lysis OD700, 18 h; higher = more signal, called active from +8 up or from −8 down
[17] = S6 kinase pathway phospho-S6 level changes – cell-based, A549, cytoblot, luminescence, serum-stimulated, primary screen (AID 1158); details: 5 h, higher = more signal;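 also: serum-stimulated A549 lung adenocarcinoma cells; signal is phosphorylated S6 detected by cytoblot immunostaining with HRP secondary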
[18] = molecular target: NADPH oxidase 2 (Homo sapiens) (UniProt P04839); assay: compounds shifting NOX2 Amplex Red fluorescence – cell-based, HEK293-NOX2, PMA-stimulated, NOX inhibitor project, primary screen (AID 1159); details: 45 min, higher = more signal, called active from +8 up or from −8 down; also: test concentration not given here
[19] = molecular target: NADPH oxidase 4 (Homo sapiens) (UniProt Q9NPH5); assay: compounds shifting NOX4 Amplex Red fluorescence – cell-based, HEK293-NOX4, tetracycline-induced, NOX inhibitor project, primary screen (AID 1160); details: HEK293-NOX4, Amplex Red H2O2 fluorescence, 45 min; higher = more signal, called active from +8 up or from −8 down
[20] = molecular target: NADPH oxidase 5 (Homo sapiens) (UniProt Q96PH1); assay: compounds shifting NOX5 Amplex Red fluorescence – cell-based, HEK293-NOX5, NOX inhibitor project, primary screen (AID 1161); details: HEK293-NOX5, ionomycin, 45 min, higher = more signal
NADPH oxidase 5 (Homo sapiens), sequence (Q96PH1 whole entry, looked up): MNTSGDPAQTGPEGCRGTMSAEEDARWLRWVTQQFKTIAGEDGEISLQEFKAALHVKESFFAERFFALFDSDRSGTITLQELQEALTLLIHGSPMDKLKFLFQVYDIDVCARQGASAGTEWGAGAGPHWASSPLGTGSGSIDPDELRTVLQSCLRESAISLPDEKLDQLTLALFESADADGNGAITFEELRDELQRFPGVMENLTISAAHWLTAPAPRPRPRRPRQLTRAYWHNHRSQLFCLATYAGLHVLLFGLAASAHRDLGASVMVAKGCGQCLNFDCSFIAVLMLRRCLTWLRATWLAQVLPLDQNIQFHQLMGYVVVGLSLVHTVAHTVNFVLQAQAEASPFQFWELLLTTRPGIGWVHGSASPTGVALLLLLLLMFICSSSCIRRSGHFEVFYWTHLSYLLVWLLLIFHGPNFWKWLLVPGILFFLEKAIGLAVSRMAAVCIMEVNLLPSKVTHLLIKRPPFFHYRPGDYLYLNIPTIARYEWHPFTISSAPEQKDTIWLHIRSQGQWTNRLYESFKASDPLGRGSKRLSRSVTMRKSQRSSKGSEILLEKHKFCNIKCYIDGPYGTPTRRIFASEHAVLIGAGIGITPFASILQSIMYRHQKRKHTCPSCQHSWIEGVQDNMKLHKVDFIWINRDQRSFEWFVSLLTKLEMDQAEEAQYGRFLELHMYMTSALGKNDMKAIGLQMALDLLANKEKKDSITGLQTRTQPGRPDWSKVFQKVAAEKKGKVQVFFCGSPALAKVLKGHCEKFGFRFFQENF

NADPH oxidase 4 (Homo sapiens), sequence (Q9NPH5 whole entry, looked up): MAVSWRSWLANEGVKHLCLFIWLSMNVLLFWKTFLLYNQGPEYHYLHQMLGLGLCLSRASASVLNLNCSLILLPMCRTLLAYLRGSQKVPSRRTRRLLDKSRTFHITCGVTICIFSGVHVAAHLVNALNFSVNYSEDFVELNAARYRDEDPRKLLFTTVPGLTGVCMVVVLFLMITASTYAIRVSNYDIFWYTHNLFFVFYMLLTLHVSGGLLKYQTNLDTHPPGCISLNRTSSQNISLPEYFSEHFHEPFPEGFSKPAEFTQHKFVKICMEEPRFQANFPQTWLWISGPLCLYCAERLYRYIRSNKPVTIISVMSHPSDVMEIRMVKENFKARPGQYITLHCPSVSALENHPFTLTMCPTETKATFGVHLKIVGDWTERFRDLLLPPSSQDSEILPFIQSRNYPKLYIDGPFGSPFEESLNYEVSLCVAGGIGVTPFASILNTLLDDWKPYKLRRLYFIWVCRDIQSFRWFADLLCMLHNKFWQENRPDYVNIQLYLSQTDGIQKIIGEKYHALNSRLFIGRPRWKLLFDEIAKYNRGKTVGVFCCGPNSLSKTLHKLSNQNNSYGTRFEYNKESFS
NADPH oxidase 2 (Homo sapiens), sequence (P04839 whole entry, looked up): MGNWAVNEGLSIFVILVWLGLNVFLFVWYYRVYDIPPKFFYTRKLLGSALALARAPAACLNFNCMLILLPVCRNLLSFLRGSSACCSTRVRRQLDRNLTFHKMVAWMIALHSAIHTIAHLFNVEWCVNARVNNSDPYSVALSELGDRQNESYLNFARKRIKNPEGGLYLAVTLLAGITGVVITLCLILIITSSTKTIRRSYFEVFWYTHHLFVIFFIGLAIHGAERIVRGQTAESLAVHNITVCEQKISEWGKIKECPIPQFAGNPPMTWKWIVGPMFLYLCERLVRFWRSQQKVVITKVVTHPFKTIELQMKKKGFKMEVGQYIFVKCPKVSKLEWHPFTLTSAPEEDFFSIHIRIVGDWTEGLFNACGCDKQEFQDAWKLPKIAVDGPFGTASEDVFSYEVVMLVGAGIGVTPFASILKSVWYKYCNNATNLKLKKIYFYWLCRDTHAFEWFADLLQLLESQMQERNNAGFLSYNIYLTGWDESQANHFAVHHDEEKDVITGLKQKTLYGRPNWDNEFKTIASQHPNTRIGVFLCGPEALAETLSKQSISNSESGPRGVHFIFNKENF
Streptavidin (Streptomyces avidinii), sequence (P22629 whole entry, looked up): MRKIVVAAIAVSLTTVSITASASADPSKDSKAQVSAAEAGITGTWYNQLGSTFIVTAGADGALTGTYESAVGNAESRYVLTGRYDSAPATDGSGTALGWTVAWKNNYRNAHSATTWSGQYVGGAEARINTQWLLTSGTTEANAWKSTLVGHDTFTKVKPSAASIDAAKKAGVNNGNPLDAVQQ
Torsin-1A (Homo sapiens), sequence (O14656 whole entry, looked up): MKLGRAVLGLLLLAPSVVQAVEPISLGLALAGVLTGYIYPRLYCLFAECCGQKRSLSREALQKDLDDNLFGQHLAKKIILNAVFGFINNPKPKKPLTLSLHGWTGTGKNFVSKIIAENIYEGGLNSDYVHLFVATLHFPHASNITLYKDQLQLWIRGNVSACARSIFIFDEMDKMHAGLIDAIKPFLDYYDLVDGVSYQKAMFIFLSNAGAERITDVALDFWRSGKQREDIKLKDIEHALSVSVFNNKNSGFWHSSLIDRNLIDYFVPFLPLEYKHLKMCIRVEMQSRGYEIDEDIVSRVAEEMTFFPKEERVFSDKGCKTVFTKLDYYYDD

Compound	composite z-score [1]	z-score [2]	z-score [3]	z-score [4]	z-score [5]	composite z-score [6]	composite z-score [7]	composite z-score [8]	composite z-score [9]	composite z-score [10]	z-score [11]	composite z-score [12]	z-score [13]	z-score [14]	z-score [15]	z-score [16]	z-score [17]	z-score [18]	z-score [19]	z-score [20]
C[C@]1(C(=O)NCCN2CCOCC2)c2ccccc2C(=O)N(Cc2ccc(OC(F)(F)F)cc2)[C@H]1c1ccc(CO)cc1	-0.333	-0.653 (inactive)	-0.67 (inactive)	-0.412 (inactive)	-0.51 (inactive)	-0.152	-0.101	0.816	0.853	-0.704	0.0793 (inactive)	-0.0523	6.9 (inactive)	0.621 (inactive)	3.05 (inactive)	0.327 (inactive)	-0.173	0.752 (inactive)	1.19 (inactive)	0.0149
CCC[C@@H]1C[C@@]1(CCC)[C@@H](NP(=O)(c1ccccc1)c1ccccc1)c1ccc(Cl)cc1	-0.298	-1.4 (inactive)	0.22 (inactive)	0.0007 (inactive)	-0.113 (inactive)	-0.749	-0.232	-0.753	-0.731	-0.447	-2.39 (inactive)	0.0315	0.887 (inactive)	0.0991 (inactive)	0.278 (inactive)	0.323 (inactive)	0.0038	-0.769 (inactive)	-1.97 (inactive)	0.429
COC(=O)C1(Cc2ccccc2)C=C2C(=C(C(C)C)C(=O)C2C)CN1 (stereo not given)	0.131	-0.576 (inactive)	0.429 (inactive)	0.59 (inactive)	-0.173 (inactive)	-0.333	0.147	0.334	0.707	-0.45	-1.72 (inactive)	0.276	2.03 (inactive)	0.326 (inactive)	1.42 (inactive)	0.592 (inactive)	0.128	-0.862 (inactive)	-5.34 (inactive)	-4.04
CN1C(=O)C2C=CC(C(O)c3c(F)cccc3Cl)N(Nc3ccccc3)C2C1=O (stereo not given)	0.438	1.01 (inactive)	0.402 (inactive)	0.433 (inactive)	0.928 (inactive)	1.53	0.0374	-0.353	-0.562	-0.206	-1.32 (inactive)	0.277	0.32 (inactive)	0.733 (inactive)	-0.108 (inactive)	1.12 (inactive)	-0.809	-2.08 (inactive)	-4.96 (inactive)	-2.51
Cc1c(NC(=O)/C(C#N)=C/C=C/c2ccccc2[N+](=O)[O-])c(=O)n(-c2ccccc2)n1C	-0.145	-3.01 (inactive)	0.365 (inactive)	-0.0243 (inactive)	25.4 (active)	0.293	-0.176	0.185	0.331	0.844	0.56 (inactive)	-0.184	2.91 (inactive)	0.548 (inactive)	0.681 (inactive)	0.0839 (inactive)	-0.243	-0.235 (inactive)	0.0287 (inactive)	0.657
COc1cc(CO)cc(I)c1O[C@H]1C=C(C(=O)NCCO)C[C@@H](N(Cc2ccc(F)cc2)C(=O)C2CCCO2)[C@@H]1O (stereo not given in full)	-0.212	-0.457 (inactive)	-0.583 (inactive)	0.949 (inactive)	-1.24 (inactive)	-0.274	-0.227	-0.0326	-0.0306	0.399	3.54 (inactive)	-0.147	1.92 (inactive)	0.581 (inactive)	1.03 (inactive)	0.23 (inactive)	-0.0981	0.0499 (inactive)	0.93 (inactive)	0.73
COc1ccc([Si](C)(C)[C@H]2[C@H](CCn3cc([C@H](O)c4ccccc4)nn3)O[C@@]3(C(=O)N(Cc4ccc(N5CCOC5=O)cc4)c4ccccc43)[C@@H]2C)cc1	-0.271	-1.3 (inactive)	-0.434 (inactive)	0.804 (inactive)	-0.889 (inactive)	-0.303	-0.208	-0.995	-1.35	-0.25	-0.0796 (inactive)	-0.147	31.9 (active)	31.7 (active)	1.99 (inactive)	3.2 (inactive)	-0.532	0.308 (inactive)	2.85 (inactive)	2.08
COCCOC(=O)N1C(=O)[C@@]2(c3cc(C#CC4=CCCCC4)ccc31)[C@H](C(=O)N1CCN(c3ncccn3)CC1)[C@H]1C(=O)O[C@H](c3ccccc3)[C@H](c3ccccc3)N1[C@@H]2c1ccc(O)cc1	0.282	-1.17 (inactive)	-0.13 (inactive)	0.761 (inactive)	-0.0066 (inactive)	0.45	-0.0736	0.714	0.296	1.5	-0.386 (inactive)	0.315	1.65 (inactive)	1.5 (inactive)	0.116 (inactive)	0.824 (inactive)	1.13	1.11 (inactive)	0.482 (inactive)	1.2
COCC(=C=CC[C@H](O)c1ccc(OCCO)cc1)C[C@H](O)COCc1ccccc1	0.122	-1.66 (inactive)	-0.54 (inactive)	0.611 (inactive)	-0.724 (inactive)	0.249	-0.0736	0.908	0.719	1.55	1.19 (inactive)	0.179	16.5 (active)	1.61 (inactive)	0.103 (inactive)	-0.749 (inactive)	0.974	-1.6 (inactive)	-0.65 (inactive)	-2.52
